Screening data as filed in PubChem.
TDP1 cell CPT = growth inhibition of DT40 Tdp1-/-;hTDP1 cells with camptothecin (screen for TDP1 inhibitors) | chicken DT40 Tdp1-/-;hTDP1 cells + 20 nM CPT, ATP luminescence, 48 h | Potency, µM (series often up to 46.2 µM), usual class: inhibitors | actives 12% (n = 420,000) | AID 686979; further: nearly all actives have a fitted effect of over 55% in size
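Cell growth measured by CellTiter-Glo luminescence after a minimum 48 h, 37 C compound exposure with 20 nM CPT in Tdp1-knockout DT40 cells stably expressing hTDP1, seeded 400/well; qHTS titration format.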
HT1080 IDH1KD tx = toxicity to HT-1080 IDH1 knockdown cells (counter line). HT-1080 IDH1 knockdown viability, ATP luminescence, 48 h. Potency, µM (top dose mostly 46.1 µM), usual class: cytotoxic. actives 2% (n = 360,000)
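Viability of IDH1-knockdown HT-1080 fibrosarcoma cells was assessed by CellTiter-Glo after 48 h at 37 °C with titrated compound; concentration-effect curves were classified by fit quality and response size.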
HT1080-NT tox = kills 2HG-producing HT-1080-NT fibrosarcoma cells | HT-1080-NT fibrosarcoma viability, CellTiter-Glo ATP luminescence, 48 h | Potency, µM (series often up to 46.1 µM), hits mostly cytotoxic | actives 1.6% (n = 360,000) | AID 686970;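 further: NT is the 2HG producing partner of a matched IDH1 knockdown line; nearly all actives have a fitted effect of over 55% in size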
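Luminescent CellTiter-Glo readout after 48 hours of compound exposure at 37 degrees C defined viability of HT-1080-NT cells. Activity was normalized to DMSO wells and cell-free media wells; concentration-response curves were fitted and assigned curve classes.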
KB-V1 cytotox = kills drug-selected multidrug resistant KB-V1 cells | KB-V1 MDR cells viability, CellTiter-Glo, 72 h | Potency, µM (highest dose often 46.1 µM), actives largely listed as cytotoxic | actives 3.4% (n = 400,000) | AID 1347076; further: nearly all actives have a fitted effect of over 60% in size
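Following 72 h at 37 degrees C with compound, KB-V1 cell viability was read by CellTiter-Glo luminescence, medium being phenol-red-free DMEM plus 10% FBS; concentration-response parameters came from normalized, curve-fitted qHTS data.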
KB-3-1 cytotox = KB-3-1 parental cell cytotoxicity; Potency, µM (doses to about 46.1 µM), hits mostly cytotoxic; KB-3-1 viability, CellTiter-Glo ATP luminescence, 72 h; actives 1.4% (n = 400,000); further: nearly all actives have a fitted effect of over 60% in size
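Cytotoxicity in the drug-sensitive parental line KB-3-1 was scored as loss of CellTiter-Glo luminescence following 72 h incubation with compound. Values come from curve fitting of normalized concentration-response data.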
TDP1 cell noCPT = qHTS for Inhibitors of human tyrosyl-DNA phosphodiesterase 1 (TDP1): qHTS in cells in absence of CPT; DT40 Tdp1-/- hTDP1 cells, no CPT, ATP luminescence, 48 h; Potency, µM (doses to about 46.2 µM), hits mostly inhibitors; actives 15% (n = 420,000); AID 686978, 2013; further: nearly all actives have a fitted effect of over 55% in size
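No-CPT arm: Tdp1-/-;hTDP1 DT40 cells (400/well) plus compounds, incubated ≥48 hr at 37 °C. Readout CellTiter-Glo luminescence.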
Large screens that a line does not name were inactive. Compounds with a hit are over-represented: about 19% of the library has one in this group of screens. The call rests on the fitted dose curve; in most records, active means well fitted curve in the direction sought with a large enough effect; inconclusive means small, poorly fitted or top-dose-only effect, or another doubt; inactive means no such curve, though single readings can be large; an effect the other way counts as inactive or inconclusive.

Cc1cccn2c(=O)c(C(=O)N3CCN(c4ccccc4F)CC3)cnc12	none (no result: HT1080 IDH1KD tx, HT1080-NT tox)
Cc1ccc(NC(=O)CN2CCC(C(=O)c3ccc(F)cc3)CC2)cc1	TDP1 cell CPT inconclusive, KB-V1 cytotox inconclusive, TDP1 cell noCPT inconclusive
c1ccc(-c2nc3ccccc3nc2N2CCOCC2)cc1	TDP1 cell CPT inconclusive, TDP1 cell noCPT inconclusive
Cc1cc(NC(=O)CN(C)S(=O)(=O)c2ccc3c(c2)CCC(=O)N3)ccc1Br	TDP1 cell CPT 29.1µM, KB-V1 cytotox inconclusive, KB-3-1 cytotox inconclusive, TDP1 cell noCPT 20.6µM (no result: HT1080 IDH1KD tx, HT1080-NT tox)
CCOc1ccc(-n2c(SCc3nc(-c4ccc(OC)cc4)no3)nnc2-c2ccncc2)cc1	TDP1 cell CPT inconclusive, TDP1 cell noCPT inconclusive (no result: HT1080 IDH1KD tx, HT1080-NT tox)
CC(=O)c1ccc(N2CCN(C(=O)Nc3ccc(C)cc3)CC2)cc1	TDP1 cell CPT inconclusive, TDP1 cell noCPT inconclusive
CCCCC(=O)NNC(=S)NC(=O)c1cccc([N+](=O)[O-])c1	TDP1 cell CPT 23.1µM, HT1080 IDH1KD tx inconclusive, KB-3-1 cytotox inconclusive, TDP1 cell noCPT inconclusive
COc1cc(CNC2CCCC2)cc(Cl)c1OCc1ccccc1Cl	TDP1 cell CPT 23.1µM, HT1080 IDH1KD tx inconclusive, HT1080-NT tox inconclusive, KB-V1 cytotox 20.6µM, KB-3-1 cytotox inconclusive, TDP1 cell noCPT 23.1µM
Cc1ccc(CNCc2c(C(=O)O)n(Cc3ccc(C)cc3)c3cc(C)ccc23)cc1	TDP1 cell CPT 23.1µM, TDP1 cell noCPT inconclusive (no result: HT1080 IDH1KD tx, HT1080-NT tox)
CCOC(=O)c1cc(C(=O)NC(C)c2ccccc2)c(=O)[nH]c1C (centres undefined)	none
CCOC(=O)c1cnc(-n2nc(C)cc2C)nc1NC(C)c1ccccc1 (centres undefined)	TDP1 cell CPT 4.6µM, KB-V1 cytotox 1µM, KB-3-1 cytotox inconclusive, TDP1 cell noCPT 4.6µM
Cc1ccccc1CNCc1c(C(=O)O)c(C)n(Cc2ccc(F)cc2Cl)c1C	KB-V1 cytotox inconclusive (no result: HT1080 IDH1KD tx, HT1080-NT tox)
Cc1cc(C)cc(C(=O)NCc2ccc3c(c2)OCO3)c1	none
CC1=C(C(=O)N2CCCCCC2)CC(CC(=O)NCCN2CCOCC2)C(=O)N1Cc1ccccc1 (centres undefined)	none
CCc1nc2ccc(C(=O)NCCCn3ccnc3)cn2c1N(C)CCC(C)C	TDP1 cell CPT inconclusive, TDP1 cell noCPT inconclusive
COc1cccc(CN(C)C(=O)c2cccc(S(=O)(=O)Nc3cccc(C)c3)c2)c1OC	TDP1 cell CPT 23.1µM, TDP1 cell noCPT 16.4µM
CCOc1ccccc1-c1noc(CSc2nnc(-c3ccccc3)n2-c2cccc(C)c2)n1	TDP1 cell CPT inconclusive, TDP1 cell noCPT 21µM (no result: HT1080 IDH1KD tx, HT1080-NT tox)
CCC(c1nnnn1-c1ccc2c(c1)OCCO2)N1CCN(CCN2CCOCC2)CC1 (centres undefined)	none
CC(=O)Nc1ccccc1OCc1cc(=O)n2c3c(sc2n1)CCCC3	KB-V1 cytotox inconclusive (no result: HT1080 IDH1KD tx, HT1080-NT tox)
O=C(CN1CCN(c2ccccc2O)CC1)Nc1cc(S(=O)(=O)N2CCCC2)ccc1Cl	TDP1 cell CPT 16.4µM, TDP1 cell noCPT inconclusive
COc1ccc(CC(=O)NCc2ccc3c(c2)CCN3C(C)=O)cc1	none (no result: HT1080 IDH1KD tx, HT1080-NT tox, KB-V1 cytotox, KB-3-1 cytotox)
COc1ccc(-c2ccc(C(=O)Nc3ccc(OC)nc3)c3occc23)c(C)c1	TDP1 cell CPT 0.37µM, HT1080 IDH1KD tx inconclusive, HT1080-NT tox inconclusive, KB-3-1 cytotox inconclusive, TDP1 cell noCPT 15µM
CC1CCN(c2ncnc3c2nnn3C)CC1	none (no result: HT1080 IDH1KD tx, HT1080-NT tox)
C=CC(=O)N(CCC)C(c1ccccc1)c1ccccc1OC (centres undefined)	TDP1 cell CPT 16µM, KB-3-1 cytotox inconclusive, TDP1 cell noCPT 15µM
Cc1ccccc1OCCSc1nc2ccc(NC(=O)c3cccc(F)c3)cc2s1	TDP1 cell CPT 16.4µM, TDP1 cell noCPT 11.6µM (no result: HT1080 IDH1KD tx, HT1080-NT tox)
COC(=O)c1ccc(Oc2cc(C)nc(-n3nc(C)cc3C)n2)cc1	TDP1 cell CPT 0.73µM, HT1080 IDH1KD tx 1.1µM, HT1080-NT tox 1.3µM, KB-V1 cytotox 1.8µM, KB-3-1 cytotox 1.3µM, TDP1 cell noCPT 0.58µM
